Results on 14 compounds are retold here after PubChem BioAssay (NCI).

Test systems include DU-145 prostate; K-562 leukemia; MALME-3M melanoma; MDA-MB-231 breast; SF-268 CNS; SF-295 CNS; SF-539 CNS; UACC-257 melanoma; M14 melanoma.
Common to all, as to test: NCI-60 one-dose screen, 48 h (100 = growth as untreated, 0 = no growth, -100 = all killed)
Conditions in all cases: 10 µM

About 83,000 compounds went through this panel and 20% of them were active in at least one assay; those are over-represented in the sample as a whole.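 In brief: 96-well plates, 48 h treatment, single concentration, percent growth endpoint.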 Unmarked numbers belong to inactive results. The source made the active and inactive calls. Rule for the calls: active = growth percent below 10; inactive = the rest.

As to `C#CCNC(=O)CCC(=O)OC[C@]12CC[C@@H](C(=C)C)[C@@H]1C1CC[C@@H]3[C@@]4(C)CCCNC(C)(C)[C@@H]4CC[C@@]3(C)[C@]1(C)CC2` (stereo partly specified), the growth in the assay on DU-145 prostate was 17.8%; with K-562 leukemia, 3.14% (active); in the assay with MALME-3M melanoma, -93.6% (active); in the assay with MDA-MB-231 breast, -47.9% (active); in the assay on SF-268 CNS it was 42.8%; with SF-295 CNS, -85.5% (active). Also, the growth was -99.3% (active) in the assay on SF-539 CNS, -78.4% (active) in the assay on UACC-257 melanoma and -80.4% (active) in the assay on M14 melanoma.

`O=C(/C=C/Nc1ccccc1)c1ccc2c(c1)Nc1ccccc1S2`: the growth was 84.3% with DU-145 prostate; 90.6% in the assay on K-562 leukemia; 71.5% in the assay on MALME-3M melanoma; 69.2% in the assay with MDA-MB-231 breast; 81.2% in the assay on SF-268 CNS; 78.1% with SF-295 CNS. The growth is 59.9% in the assay with SF-539 CNS, 96.7% with UACC-257 melanoma and 93.8% in the assay on M14 melanoma.

`O=C(CSc1nnc(-c2ccc3nc(-c4ccccc4)[nH]c3c2)o1)Nc1ccc(Cl)cc1`: the growth is 73.6% with DU-145 prostate; 16.7% with K-562 leukemia; 44% with MALME-3M melanoma; 27.4% in the assay on MDA-MB-231 breast; 59.6% with SF-268 CNS; -14.9% (active) with SF-295 CNS. For the same compound, the growth in the assay with SF-539 CNS is 23.4%; in the assay with UACC-257 melanoma, 75.3%; in the assay on M14 melanoma, 39.7%.

With `Cc1cc(=O)oc2cc(OCCCCOc3ccc(/C=C/C(=O)Nc4ccc(F)c(Cl)c4)cc3)ccc12`, the growth is 89.1% with DU-145 prostate; 88% with K-562 leukemia; 71% in the assay on MALME-3M melanoma; 97.1% in the assay with MDA-MB-231 breast; 111% in the assay on SF-268 CNS; 101% in the assay with SF-295 CNS. The growth in the assay with SF-539 CNS was 89.3%; in the assay with UACC-257 melanoma, 97.8%; in the assay with M14 melanoma it was 95.9%.

Take `COc1ccc(/C=C/C(=O)c2ccc(S(=O)(=O)NCCNc3nc(Nc4ccc(F)cc4)nc(N(C)C)n3)cc2)cc1`: the growth with DU-145 prostate was 28.7%; with K-562 leukemia, 27.3%; with MALME-3M melanoma, 49.3%; in the assay on MDA-MB-231 breast it was 29%; with SF-268 CNS, 25.8%; in the assay on SF-295 CNS, 23.3%. Besides, the growth in the assay on SF-539 CNS is 41.7%; with UACC-257 melanoma it was 47.9%; with M14 melanoma, 7.31% (active).

Turning to `CCOP(=O)(OCC)O[C@H]1CCC(=O)[C@@H]2[C@H]1[C@H]1C[C@@H]3[C@@]4(C)CCCC(C)(C(=O)OC)[C@@H]4CC[C@@]23C=C1C(C)C` (stereo partly specified), the growth was 83.1% in the assay on DU-145 prostate; 30.1% in the assay on K-562 leukemia; 86.2% with MALME-3M melanoma; 67% in the assay with MDA-MB-231 breast; 76.4% in the assay on SF-268 CNS; 69.1% in the assay with SF-295 CNS. Also, the growth in the assay on SF-539 CNS is 71.7%; in the assay with UACC-257 melanoma it was 41.8%; in the assay on M14 melanoma it was 55.4%.

On to `COc1ccc(C(=O)/C=C/c2cc(F)cc(C(F)(F)F)c2)cc1S(N)(=O)=O`, for which the growth in the assay with DU-145 prostate was 14.1%; with K-562 leukemia, 5.44% (active); with MALME-3M melanoma, -64.2% (active); with MDA-MB-231 breast it was -90.5% (active); in the assay with SF-268 CNS, 20.8%; with SF-295 CNS it was -47.5% (active). The results for the growth in the assay on SF-539 CNS, with UACC-257 melanoma and with M14 melanoma were -77.8% (active), -9.77% (active) and -68.4% (active), respectively.

On to `Cc1ccc(/C=C/C(=O)c2ccc(NC(=O)CSc3nnc(-c4c[nH]c5ccccc45)n3-c3ccccc3)cc2)cc1`, for which the growth in the assay with DU-145 prostate is 93%; in the assay on K-562 leukemia it was 64.1%; in the assay with MALME-3M melanoma, 93.9%; with MDA-MB-231 breast, 83.7%; with SF-268 CNS, 82.2%; with SF-295 CNS, 92.4%. The growth with SF-539 CNS was 7.12% (active); in the assay on UACC-257 melanoma, 111%; with M14 melanoma, 82.1%.

As to `CCOC(=O)CNC(=O)CN(Cc1ccccc1)C(=O)[C@@]1(C)CCC[C@]2(C)[C@H]3C[C@H]4C(C(C)C)=C[C@]3(CC[C@H]21)[C@@H]1C(=O)OC(=O)[C@@H]14`, the growth with DU-145 prostate was 92.8%; with K-562 leukemia, 24.9%; in the assay with MALME-3M melanoma, 101%; in the assay on MDA-MB-231 breast, 88.1%; with SF-268 CNS, 92.7%; in the assay on SF-295 CNS, 48.6%. For the same compound, the values for the growth in the assay with SF-539 CNS, in the assay with UACC-257 melanoma and in the assay on M14 melanoma were 91.8%, 89.5% and 73.3%, respectively.

Regarding `OCc1[nH]nc2cc(Nc3ncc4ccc(Br)c(OC5CCC(O)CC5)c4n3)ccc12` (stereo unspecified), the growth is 11.6% in the assay on DU-145 prostate; 11.4% in the assay on K-562 leukemia; -63.4% (active) with MALME-3M melanoma; -10.2% (active) with MDA-MB-231 breast; 7.67% (active) in the assay with SF-268 CNS; -49.8% (active) with SF-295 CNS. Further, the growth in the assay with SF-539 CNS was -83.3% (active); with UACC-257 melanoma, -18.2% (active); with M14 melanoma, -58.9% (active).

With `CN1CCO/C1=C(/NC(=O)c1ccc(Cl)cc1)[P+](c1ccccc1)(c1ccccc1)c1ccccc1`, the growth with DU-145 prostate was 95.2%; with K-562 leukemia, 50.3%; with MALME-3M melanoma, 69.2%; in the assay on MDA-MB-231 breast it was 61.8%; in the assay with SF-268 CNS, 97%; with SF-295 CNS it was 80.2%. Besides, the growth in the assay on SF-539 CNS is 94.5%; with UACC-257 melanoma, 62.4%; with M14 melanoma, 88.5%.

Consider `CCN1CCN(Cc2ccc(C(=O)Nc3cccc(-c4cn(-c5ccc6oc(=O)ccc6c5)nn4)c3)cc2C(F)(F)F)CC1`, for which the growth with DU-145 prostate was -100% (active); with K-562 leukemia it was -61.7% (active); in the assay with MALME-3M melanoma it was -100% (active); in the assay on MDA-MB-231 breast, -100% (active); in the assay on SF-268 CNS, -32.5% (active); in the assay with SF-295 CNS, -100% (active). The growth is -100% (active) in the assay with SF-539 CNS, -49.9% (active) in the assay with UACC-257 melanoma and -100% (active) with M14 melanoma.

For `CC1CC(c2ccc(N(C)C)cc2)=NN1c1nc(O)c(C2=c3cc(Br)ccc3=NC2=O)s1` (stereo unspecified), the growth with DU-145 prostate was 93.7%; with K-562 leukemia, 61.9%; in the assay on MALME-3M melanoma, 99.4%; in the assay with MDA-MB-231 breast, 99.8%; with SF-268 CNS, 91.7%; with SF-295 CNS, 68.9%. The growth with SF-539 CNS was 92.3%; with UACC-257 melanoma, 91.2%; with M14 melanoma it was 84.8%.

For the compound `CC(C)(C)c1ccc(NCc2cn(-c3ccc(C(=O)O)cc3)nc2-c2ccc(C#N)cc2)cc1`, the growth was 36.1% in the assay on DU-145 prostate; 14.8% in the assay on K-562 leukemia; 42.9% with MALME-3M melanoma; 41.9% with MDA-MB-231 breast; 33.9% with SF-268 CNS; 19.2% in the assay with SF-295 CNS. Also, the results for the growth in the assay on SF-539 CNS, in the assay on UACC-257 melanoma and in the assay with M14 melanoma were 14.3%, 45.5% and 30.1%, respectively.
